Reference: PubChem BioAssay AID1568 (National Center for Advancing Translational Sciences (NCATS), 2009)
Inconclusive results are not listed. Entries that show only a call come without a potency. Calls of active or inactive are those of the source. The call rests on the fitted dose curve; in most records, active means well fitted curve in the direction sought with a large enough effect; inconclusive means small, poorly fitted or top-dose-only effect, or effect the other way, or another doubt; inactive means no such curve, though single readings can be large or run the other way.

Test: Cell Viability Secondary Assay to Characterize qHTS Inhibitors of the Interaction of Thyroid Hormone Receptor and Steroid Receptor Coregulator 2
Settings: cell viability counter-screen, qHTS titration; series mostly up to 29.9 µM
Summary of the method: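 ATP-based luminescence (CellTiter-Glo) measured viability after 16 h, 37 C compound exposure alongside T3 at 100nM final. Cells: TRbeta- and TRE-luciferase-expressing human WRO thyroid carcinoma line, in phenol-red-free, charcoal-treated serum medium.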

Q: With `COc1cc(C(c2c(C)[nH][nH]c2=O)c2c(C)[nH][nH]c2=O)ccc1OC(=O)c1cccc(C)c1` as the compound, how does the Potency read?
A: Its Potency is “inactive”.

Q: For `Nc1c(C(=O)NCc2ccco2)c2nc3ccccc3nc2n1CCc1ccccc1`, which Potency is on record?
A: The Potency was “inactive”.

Q: For `Cc1cccc(S(=O)(=O)c2cn(Cc3ccccc3)c3cc(N4CCC(C)CC4)c(F)cc3c2=O)c1`, which Potency is on record?
A: Its Potency is “inactive”.

Q: Which Potency does the source give for `Nc1cc(N)c(OCC(F)(F)F)cc1OCC(F)(F)F` here?
A: Its Potency is 14.1 µM (active).

Q: Which Potency does the source give for `Cn1c(CCN2CCCCC2)nc2cc(NS(=O)(=O)c3ccc(Cl)cc3)ccc21` here?
A: The Potency was “inactive”.

Q: For `COc1cc(NC(C)CCCN)c2ncccc2c1` (centres undefined), which Potency is on record?
A: The Potency was 22.4 µM (active).

Q: For `CCOc1cc(N2CCOCC2)c(OCC)cc1NC(C)C(=O)N1CCN(CC)CC1` (centres undefined), which Potency is on record?
A: Its Potency is “inactive”.

Q: For `COC(=O)c1ccccc1-c1ccc(C(c2c(C)[nH][nH]c2=O)c2c(C)[nH][nH]c2=O)o1`, which Potency is on record?
A: Its Potency is “inactive”.

Q: Which Potency does the source give for `Oc1ccc2ccccc2c1C=NC12CN3CCN(CN(C3)C1)C2` here?
A: The Potency was “inactive”.

Q: For `Cc1ccc(OC(=S)Nc2ccc(O)cc2)cc1`, which Potency is on record?
A: Its Potency is “inactive”.

Q: With `O=C(NNc1cc(N2CCOCC2)nc(N2CCOCC2)n1)c1ccc([N+](=O)[O-])cc1` as the compound, how does the Potency read?
A: The Potency was “inactive”.

Q: Which Potency does the source give for `N#Cc1c(NC(=O)c2ccccc2Cl)n(Cc2ccccc2)c2nc3ccccc3nc12` here?
A: The Potency was “inactive”.

Q: For `CCOC(=O)C(NC(=O)Nc1ccc(O)cc1)(c1ccccc1)C(F)(F)F` (centres undefined), which Potency is on record?
A: The Potency was “inactive”.

Q: With `Cc1cccc(Cn2c(C(=O)OC(C)C)cc3c2ccn3C)c1` as the compound, how does the Potency read?
A: Its Potency is “inactive”.

Q: Which Potency does the source give for `CC(=O)c1cccc(NC(=O)COC(=O)c2ccc(S(C)(=O)=O)c([N+](=O)[O-])c2)c1` here?
A: The Potency was “inactive”.

Q: With `C=CCNC(=O)/C(C#N)=C/c1c(C)nn(-c2ccc(Cl)cc2)c1Cl` as the compound, how does the Potency read?
A: Its Potency is “inactive”.

Q: For `C=CC(=O)OCCOc1ccccc1`, which Potency is on record?
A: Its Potency is “inactive”.

Q: For `Cc1nc2ccccc2n2c(O)c(CC(=O)O)cc12`, which Potency is on record?
A: The Potency was “inactive”.

Q: With `Oc1ccc2ccccc2c1/C=N/c1nc2c(s1)CCCC2` as the compound, how does the Potency read?
A: The Potency was “inactive”.

Q: Which Potency does the source give for `N/C(Cc1cccc2ccccc12)=N\OC(=O)c1cccs1` here?
A: Its Potency is “inactive”.

Q: For `O=c1cc(C23CC4CC(CC(C4)C2)C3)[nH][nH]1`, which Potency is on record?
A: Its Potency is “inactive”.

Q: Which Potency does the source give for `Cn1cc(/C=C2\SC(=S)N(NC(=O)c3ccccc3)C2=O)c2ccccc21` here?
A: Its Potency is “inactive”.

Q: Which Potency does the source give for `Cc1nnc(SCC(=O)Nc2ccc(N(C)C)cc2)[nH]c1=O` here?
A: Its Potency is “inactive”.

Q: With `Cc1cc2ccccc2n1CCNC(=O)C(C)Oc1ccccc1` (centres undefined) as the compound, how does the Potency read?
A: Its Potency is “inactive”.

Q: For `C=CCSc1nnc2n(-c3ccccc3OC)c(=O)c3c4c(sc3n12)CCC4`, which Potency is on record?
A: Its Potency is “inactive”.

Q: For `Cc1nc2c3cc(F)ccc3n(Cc3ccccc3F)c2s1`, which Potency is on record?
A: Its Potency is “inactive”.

Q: For `CC1=NN(Cc2ccccc2)C(=O)C1`, which Potency is on record?
A: Its Potency is “inactive”.

Q: Which Potency does the source give for `COc1ccc(CN2C(=O)Cc3c2nc(N)c2c(N)nc(N4CCCCC4)c(C#N)c32)cc1` here?
A: Its Potency is “inactive”.

Q: With `COc1ccc2ccc3c(c2c1)N=CC1(O3)N(C)c2ccccc2C1(C)C` (centres undefined) as the compound, how does the Potency read?
A: The Potency was “inactive”.

Q: Which Potency does the source give for `CCSc1ncc(Cl)c(C(=O)Nc2nc3ccc(OC)cc3s2)n1` here?
A: The Potency was “inactive”.

Q: For `Cc1ccc(-c2nc(S(=O)(=O)c3ccc(F)cc3)c(SCC(=O)NCC3CCCO3)o2)cc1` (centres undefined), which Potency is on record?
A: The Potency was “inactive”.

Q: With `Cc1ccc2c(CC(=O)Nc3c(C(=O)c4ccc(F)cc4)oc4ccccc34)coc2c1C` as the compound, how does the Potency read?
A: The Potency was “inactive”.

Q: Which Potency does the source give for `CCOc1ccc(NC(=O)C(c2ccccn2)N(C(=O)CCl)c2ccc(F)cc2)cc1` (centres undefined) here?
A: The Potency was “inactive”.

Q: For `CN(C)c1cc(Cl)c2nonc2c1N`, which Potency is on record?
A: The Potency was “inactive”.

Q: For `CN(C(=S)Nc1cccnc1)c1ccc(O)cc1`, which Potency is on record?
A: Its Potency is “inactive”.

Q: Which Potency does the source give for `CCc1ccc2c(c1)c1nc(C)sc1n2CC` here?
A: Its Potency is “inactive”.

Q: With `CCCCCCN=CC1=C(O)CC(C)(C)CC1=O` as the compound, how does the Potency read?
A: Its Potency is “inactive”.

Q: For `CCOc1ccc(C2=Cc3cc(OC)c(OC)cc3C(=C(Cl)Cl)O2)cc1`, which Potency is on record?
A: Its Potency is “inactive”.

Q: With `O=C(O)[C@H]1CN(CCCP(=O)(O)O)CCN1` as the compound, how does the Potency read?
A: Its Potency is “inactive”.
